In all, about 16,000 compounds went through this assay and about 5,800 (36%) were called active. Roughly 23% stayed inconclusive and do not appear here. The call rests on the fitted dose curve; in most records, active means well fitted curve in the direction sought with a large enough effect; inconclusive means small, poorly fitted or top-dose-only effect, or effect the other way; inactive means no such curve, though single readings can be large or run the other way. Some of the results follow. More than one record can exist for a structure, and the calls need not agree.
The compounds below were run against Cytochrome P450 2C19 (Homo sapiens) (UniProt P33261) (assay: Cytochrome panel assay with activity outcomes). Conditions: recombinant CYP, pro-luciferin dealkylation, luminescence, p450-cyp2c19; series mostly up to 57.1 µM.
On the % scale 0 is the no-effect control and ±100 the full control effect.

Sequence of Cytochrome P450 2C19 (Homo sapiens) (P33261 whole entry, looked up): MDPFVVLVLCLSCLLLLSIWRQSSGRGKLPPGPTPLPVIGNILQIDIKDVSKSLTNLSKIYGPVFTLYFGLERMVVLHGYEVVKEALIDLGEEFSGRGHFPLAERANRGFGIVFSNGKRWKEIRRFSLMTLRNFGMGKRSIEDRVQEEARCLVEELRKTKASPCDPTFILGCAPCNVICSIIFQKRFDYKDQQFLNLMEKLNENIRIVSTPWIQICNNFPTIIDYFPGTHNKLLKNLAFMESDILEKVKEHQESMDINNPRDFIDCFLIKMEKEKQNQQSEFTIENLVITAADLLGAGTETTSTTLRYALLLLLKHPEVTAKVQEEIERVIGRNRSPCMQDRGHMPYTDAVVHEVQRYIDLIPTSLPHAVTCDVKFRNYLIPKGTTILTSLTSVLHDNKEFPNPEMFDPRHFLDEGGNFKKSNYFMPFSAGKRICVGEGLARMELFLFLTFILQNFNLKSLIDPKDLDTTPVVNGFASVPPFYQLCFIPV

SMILES	AC50	activity, negative = inhibition
Cc1ccc(NCC(=O)N/N=C/c2ccc(OC(=O)c3ccco3)cc2)cc1	2.51 µM (active)	–
O=C(O)CC/C=C\CC[C@H]1[C@@H](N2CCCCC2)[C@@H](O)C[C@@H]1OCc1ccc(-c2ccccc2)cc1	inactive	–
FC(F)(F)c1cnc(/C=C/Nc2ccccc2Cl)c(Cl)c1	inactive	–
O=C(NCCc1c[nH]c2ccccc12)[C@H]1C[C@@H]1[C@H](NP(=O)(c1ccccc1)c1ccccc1)c1ccccc1	1.26 µM (active)	–
COc1ccccc1-n1c(SCC(=O)N2CCCC2)nc2cccnc21	inactive	–
CN1CCCN([C@@H](c2ccccc2)c2ccc(Cl)cc2)CC1	inactive	–
COC(=O)CSc1ncc(OC)c(OC)n1	inactive	–
CCN(CC)CCCNC(=O)CC1Sc2ccccc2NC1=O (stereo not given)	inactive	–
CC1=C(C(=O)OCc2ccccc2)C(c2ccc([N+](=O)[O-])cc2)NC(=O)N1CCCCCC(=O)O (stereo not given)	inactive	–
O=C1Nc2cc(C(=O)N3CCOCC3)ccc2SC1N1CCOCC1 (stereo not given)	inactive	–
CC[C@H](C)[C@@H]1O[C@]2(CC[C@@H]1C)C[C@H]1C[C@H](CC=C(C)[C@@H](O[C@@H]3C[C@H](OC)[C@H](O[C@@H]4C[C@H](OC)[C@H](O)[C@H](C)O4)[C@H](C)O3)[C@@H](C)C=CC=C3CO[C@@H]4[C@@H](O)C(C)=C[C@@H](C(=O)O1)[C@]34O)O2	inactive	–
CC(=O)N1CCc2cc(S(=O)(=O)CCC(=O)Nc3c(C)n(C)n(-c4ccccc4)c3=O)ccc21	inactive	–
CN[C@@H]1NC(=O)c2ccccc2N1Cc1ccc(F)cc1	–	-2.68% [at 11.4 µM] (inactive)
O=C1C=C[C@@H](O)[C@H]2[C@@H]3C(=O)N(c4cccc(Oc5ccccc5)c4)C(=O)[C@@H]3CC[C@H]12	–	-33.5% [at 11.4 µM] (inactive)
OCCN(C=NC1=NN(c2cccc(C(F)(F)F)c2)CC1)CCO	inactive	–
Nc1nnc(SCCOc2cccc(Br)c2)s1	3.98 µM (active)	–
CC(=O)N[C@@H]1CONC1=O	–	21.6% [at 11.4 µM] (inactive)
Clc1ccc(-c2nnc(-c3ccco3)o2)cc1	20 µM (active)	–
O=S(=O)(Nc1ccc(Cc2ccncc2)cc1)c1cccs1	0.0224 µM (active)	–
O=C(Cn1c(C(F)(F)F)nc2ccccc21)c1ccccc1	3.98 µM (active)	–
CCc1cc2c(nc1CC)CCN(CC/C(C)=N/O[C@@H]1O[C@H](COC(C)=O)[C@H](OC(C)=O)[C@H](OC(C)=O)[C@H]1OC(C)=O)C2	–	6.45% [at 11.4 µM] (inactive)
COc1cc2c(cc1OC)C(C(=O)Nc1ccc3c(c1)OCCO3)C(c1cccnc1)N(C)C2=O (stereo not given)	inactive	–
COc1cc([C@H](O)C(=O)O)ccc1O	inactive	–
COc1cccc(OC)c1OCCNC[C@@H]1COc2ccccc2O1	794 nM (active) and inactive	–
CCN(CC)CCNC(=O)c1cc(S(C)(=O)=O)ccc1OC	inactive	–

SMILES	AC50	activity, negative = inhibition
Cc1ccc2c(c1)N[C@H](c1ccc(C(=O)O)cc1)c1cccn1-2	–	-26.9% [at 11.4 µM] (inactive)
O=C(CNC(=O)c1ccco1)OCc1c(F)cccc1Cl	15.8 µM (active)	–
C[C@@](N)(Cc1ccc(O)cc1)C(=O)O	inactive	–
CCn1ncc(/C=C/C(=O)NCc2cn(C)nc2C)c1C	inactive	–
COc1ccc(COC(=O)N/N=C2/C[C@@H](O)[C@@H](O)[C@@H]3[C@@H]4C(=O)N(c5cccc(Oc6ccccc6)c5)C(=O)[C@H]4CC[C@H]23)cc1	–	-11% [at 11.4 µM] (inactive)
C[C@@H]1O[C@H](O[C@@H]2[C@H](C)O[C@H](O[C@@H]3[C@H](C)O[C@H](O[C@H]4CC[C@]5(C)[C@@H](CC[C@@H]6[C@H]5C[C@@H](O)[C@]5(C)[C@@H](C7=CC(=O)OC7)CC[C@]65O)C4)C[C@@H]3O)C[C@@H]2O)C[C@H](O)[C@@H]1O	inactive	–
COc1cccc(-c2cc(C(F)(F)F)n3ncc(S(=O)(=O)c4ccccc4)c3n2)c1	inactive	–
CC(Sc1nc(NCc2ccccc2)nc(N(C)C)n1)C(=O)Nc1ccccc1 (stereo not given)	0.794 µM (active)	–
Cc1ccc2nc(SCC(=O)c3ccc4c(c3)OCO4)[nH]c2c1	2.82 µM (active)	–
C=CCSc1nc2ccccc2c(=O)n1Cc1ccco1	1 µM (active)	–
CN1CCN(c2ncc3nc(CCc4ccccc4)c(=O)n(C)c3n2)CC1	inactive	–
CN(Cc1ccco1)c1ncnc2ccc(-c3cccnc3)cc12	7.94 µM (active)	–
CC(C)(C)C(=O)OCOC(=O)[C@@H]1N2C(=O)[C@@H](NC(=O)[C@H](N)c3ccccc3)[C@H]2SC1(C)C	inactive	–
COc1cc2nncc(SCc3ccc(Cl)c(Cl)c3)c2cc1OC	2.51 µM (active)	–
NC(N)=NC(N)=Nc1ccc(S(=O)(=O)O)cc1	–	10.1% [at 11.4 µM] (inactive)
CC(=O)Oc1ccc(C(c2ccc(OC(C)=O)cc2)c2ccccn2)cc1	inactive	–
CC1CCC(NC(=O)CC(C)(C)Cc2nc3ccccc3c(=O)[nH]2)CC1 (stereo not given)	6.31 µM (active)	–
COc1ccccc1N1CCN(CCCCN2C(=O)CCC2=O)CC1	10 µM (active)	–
CC(C)(C)c1ccc(C(=O)N2CCC(C(=O)NCCC3=CCCCC3)CC2)cc1	15.8 µM (active)	–
COc1ccc(-n2c(=O)c(-c3cn(C)c4ccccc34)nc3cnc(N4CCNCC4)nc32)cc1	inactive	–
Cc1nc2ccccc2c(=O)n1NC(=O)c1ccccc1Cl	20 µM (active)	–
CC1=C(\C=C/C(C)=C/C=C\C(C)=C\C(=O)O)C(C)(C)CCC1	5.01 µM (active)	–
CC1=CC(=O)c2ccccc2C1=O	2.51 µM (active)	–
CN(C)C(=O)c1ccc(-c2cncnc2NCc2ccccc2)cc1	inactive	–
c1ccc(-c2nnc(SCCC3OCCCO3)o2)cc1	5.01 µM (active)	–

SMILES	AC50	activity, negative = inhibition
COc1cccc(-c2cncnc2NCc2ccc(OC)cc2OC)c1	1.26 µM (active)	–
Cc1ccc(S(=O)(=O)N2CCN(C(=O)c3ccccc3)C2C(C)C)cc1 (stereo not given)	7.08 µM (active)	–
CCOC(=O)CN1C(=O)Nc2ccc(Br)cc2C1c1ccccc1 (stereo not given)	3.98 µM (active)	–
Nc1c(S(=O)(=O)c2ccccc2)c2nc3ccccc3nc2n1Cc1ccco1	7.08 µM (active)	–
CCc1ccc(NC(=O)c2cc(C(C)C)on2)cc1	inactive	–
CC(C)(C)NC[C@@H](O)COc1ccccc1C1CCCC1	–	-24.6% [at 25.6 µM] (inactive)
CCc1cc2c(nc1CC)CCN(CC/C(C)=N/O[C@@H](C)c1cn([C@@H]3COC[C@@H]3O)nn1)C2	–	14.6% [at 11.4 µM] (inactive)
COc1cccc(Cn2c(=O)cnc3cnc(Nc4cccc(OC)c4)nc32)c1	3.98 µM (active)	–
O=C(Nc1ccccc1)N1CCC2(CC1)CCN(C(=O)c1cnccn1)CC2	inactive	–
CSC(=NC#N)N1CCN(c2ccc(Cl)cc2)CC1	0.708 µM (active)	–
O=C(/C=C/c1ccc(Cl)cc1)NCCSc1ccccc1	1.78 µM (active)	–
C=CCN(CC=C)C(=S)Nc1ccccc1	inactive	–
O=C(c1ccccc1)c1c[nH]c(C(=O)NCc2cccnc2)c1	14.1 µM (active)	–
O=C(CC(c1ccccc1)c1ccccc1)Nc1ccc2c(c1)OCCO2	2.82 µM (active)	–
c1ccc([C@@H]2CN3CCSC3=N2)cc1	inactive	–
Cc1c(-c2ccccc2)oc2c(C(=O)OCCN3CCCCC3)cccc2c1=O	inactive	–
COc1ccc(-n2c(CNC(=O)c3ccc(S(=O)(=O)N4CCCC4)cc3)n[nH]c2=S)cc1	inactive	–
CO[C@]1(NC(=O)[C@H](C(=O)O)c2ccc(O)cc2)C(=O)N2C(C(=O)O)=C(CSc3nnnn3C)CO[C@H]21	inactive	–
O=C(c1cccc(F)c1)N1CCC2(CCN(Cc3nccs3)CC2)CC1	1.58 µM (active)	–
CC(C)NC(=O)N1CCC2(CC1)CCN(C(=O)c1ccncc1)CC2	inactive	–
CCC(=O)OCc1c(C(F)(F)F)nn(C)c1Sc1ccc(F)cc1	1.41 µM (active)	–
CC(=O)NCCNc1nc(-c2ccc(C(=O)N(C)C)cc2)nc2ccccc12	inactive	–
CS(=O)(=O)N1CCC2(CCN(C(=O)Nc3cccc(C#N)c3)CC2)CC1	inactive	–
C[C@@H](CN(C)C)CN1c2ccccc2CCc2ccccc21	inactive	–
CC1CCCC(NC(=O)C2CCN(S(=O)(=O)N3CCOCC3)CC2)C1C (stereo not given)	inactive	–

SMILES	AC50	activity, negative = inhibition
CC1=NS(=O)(=O)c2cc(Cl)ccc2N1	inactive	–
Cc1cc(-c2cc(C)c(O)c(C(C)(C)C)c2)cc(C(C)(C)C)c1O	1 µM (active)	–
C[C@]1(C2CCCC2)Cc2cc(OCC(=O)O)c(Cl)c(Cl)c2C1=O	inactive	–
O=C(c1csnn1)N1CCC2(CC1)CCN(c1ccccn1)CC2	inactive	–
Oc1cccc2ccc(SSc3ccc4cccc(O)c4n3)nc12	3.16 µM (active)	–
N[C@H](C(=O)O)c1cccc(O)c1	inactive	–
COc1ccccc1NC(=O)CSc1nc2ccccc2cc1Cc1ccccc1	0.0398 µM (active)	–
O=C(C/C=N/OCc1ccc(Cl)cc1Cl)c1ccc(Cl)cc1	0.794 µM (active)	–
Cc1ccccc1-n1cnc2cc(NCc3cccs3)ccc21	2.51 µM (active)	–
Cc1nc2cnc(Oc3ccccc3)nc2n(CCc2ccccc2)c1=O	inactive	–
O=S(=O)(c1cccc(C(F)(F)F)c1)N1CCC(c2cc(-c3cccc4ccccc34)n[nH]2)CC1	7.08 µM (active)	–
Cc1cccc(C)c1NC(=S)NC(=O)CCc1ccccc1	3.55 µM (active)	–
Oc1[nH]c2ccccc2c1/C=N/c1nccs1	14.1 µM (active)	–
CCOC(=O)CSC1=C(C#N)C(c2sccc2C)C(C(C)=O)=C(C)N1 (stereo not given)	1.78 µM (active)	–
COCC(C)NCc1cccc(C)c1 (stereo not given)	inactive	–
COCCNC(=O)c1cn(Cc2c(F)cccc2Cl)nn1	14.1 µM (active)	–
O=C(O)CCc1nc(-c2ccccc2-n2cccc2)no1	–	-29.3% [at 11.4 µM] (inactive)
CN(Cc1ccccc1)Cn1ccnc1	2 µM (active)	–
COc1cc(-c2ccc(N=Nc3ccc4c(S(=O)(=O)O)cc(S(=O)(=O)O)c(N)c4c3O)c(OC)c2)ccc1N=Nc1ccc2c(S(=O)(=O)O)cc(S(=O)(=O)O)c(N)c2c1O	3.98 µM (active)	–
CCC(Sc1nc(=O)cc(N)n1CCc1ccccc1)C(=O)Nc1ccccc1C#N (stereo not given)	11.2 µM (active)	–
Cc1cc(C)cc(N(C(=O)Cc2cccs2)C(C(=O)NC2CCCCC2)c2ccccn2)c1 (stereo not given)	15.8 µM (active)	–
Cc1ccc([C@@H](O)c2cnc(C)n2Cc2ccccc2)cc1	1.26 µM (active)	–
CC(=O)NC1(c2ccc(F)cc2)CCN(C(=O)Nc2ccc(F)cc2F)CC1	7.08 µM (active)	–
C[C@@H](C(=O)O)c1ccc(C(=O)c2cccs2)cc1	inactive	–
CN1CCN(c2ccc([N+](=O)[O-])cc2NC(=O)c2ccccc2Cl)CC1	inactive	–

Reference: PubChem BioAssay AID1851 (National Center for Advancing Translational Sciences (NCATS), 2009)
